PrPC TRFRET: inhibitors of human cell surface prion protein PrPC; P04156; TR-FRET read-out; inhibition, % at 13.8 µM; hit rate 0.43% among 370,000; in the data active means inhibition above about 24%
TcdB GH inh: blocks C. difficile toxin B glycohydrolase activity; AID 652162; TcdB glycohydrolase enzymatic assay, plate reader; inhibition, % at 9.99 µM; hit rate 0.24% among 350,000; P18177; in the data active means inhibition above about 10%
VHR inh abs: inhibitors of human VHR1 phosphatase (DUSP3) | recombinant VHR phosphatase, pNPP absorbance | inhibition, % at 13.3 µM | hit rate 0.52% among 290,000 | AID 1654; in the data active means inhibition above about 50%
Of the large screens only hits and unclear results are named; the others gave an inactive call; ! = repeats disagree. Only some compounds are listed: those with a hit (about 0.82% of all), similar ones and a draw of the others.

CCN(CC)S(=O)(=O)c1cc(C(=O)Nc2cc(C)on2)ccc1Cl	none
Cc1cc(NC(=O)CN2C(=O)NC3(CCC(C)CC3)C2=O)no1 (configuration not stated)	VHR inh abs 51 (no result: TcdB GH inh)
CCn1c(SCC(=O)NC2CCCC2)nnc1-c1ccco1	none
COc1ccc(N2CCN(C(=O)CN3C(=O)NC4(CCCc5ccccc54)C3=O)CC2)cc1 (configuration not stated)	none (no result: VHR inh abs)
C[C@@H]1CCCCO[C@H](CN(C)S(=O)(=O)c2cccs2)[C@H](C)CN([C@@H](C)CO)C(=O)c2cc(NS(=O)(=O)c3ccccc3)ccc2O1	none (no result: PrPC TRFRET, VHR inh abs)
O=S(=O)(NCC[C@@H]1CC[C@@H](NS(=O)(=O)c2cccc(F)c2)[C@H](CO)O1)c1cccc(F)c1	none (no result: PrPC TRFRET, VHR inh abs)
CCCNC(=O)N1C[C@H](O)COC[C@H]2O[C@@H](CC(=O)N3CCOCC3)CC[C@@H]21	none (no result: PrPC TRFRET, VHR inh abs)
CC(C)NC(=O)N(C)C[C@H]1Oc2ncc(C#CC3CC3)cc2C(=O)N([C@H](C)CO)C[C@H]1C	none (no result: PrPC TRFRET, VHR inh abs)
CCOC(=O)c1c(S(=O)(=O)NCCCc2ccco2)c(C)n(C)c1C	VHR inh abs 51
CCOc1ccc(N2CC(C(=O)Nc3ccc(S(=O)(=O)N4CCCCC4)cc3)CC2=O)cc1 (configuration not stated)	none (no result: VHR inh abs)
N#CC(C#N)=C(N)/C(C#N)=C/c1cc(O)c(O)c(O)c1	PrPC TRFRET 61 (no result: VHR inh abs)
NC(=S)n1[nH]c(-c2ccc([N+](=O)[O-])cc2)c(N=Nc2ccccc2[N+](=O)[O-])c1=O	none
O=C(NC1CCCCCC1)c1cc(S(=O)(=O)N2CCCCC2)ccc1N1CCOCC1	none
COc1ccc2oc(C(=O)NCC3CCCO3)c(C)c2c1 (configuration not stated)	VHR inh abs 52
CC(Oc1ccc(Cl)cc1Cl)C(=O)Nc1cccc(O)c1 (configuration not stated)	none
CCCc1cc(=O)oc2c3c(cc(OCC(=O)NCCCn4ccnc4)c12)OC(C)(C)CC3	TcdB GH inh 11
COc1ccc(NC(=O)N(C)C[C@H]2OCCCC[C@H](C)Oc3ccc(NS(=O)(=O)c4ccc(Cl)cc4)cc3C(=O)N([C@@H](C)CO)C[C@@H]2C)cc1	none (no result: PrPC TRFRET, VHR inh abs)
CCCN1C[C@@H](C)[C@H](OC)CN(C)C(=O)c2cc(NC(=O)C3CC3)ccc2OC[C@@H]1C	none (no result: PrPC TRFRET, VHR inh abs)
Cc1cnc([N+](=O)[O-])n1CCOC(=O)c1cccc(F)c1	none
O=C(c1ccccc1F)N1CCN(c2ccccc2F)CC1	VHR inh abs 53 (no result: TcdB GH inh)
CCCCNS(=O)(=O)c1ccc2nc(SCC(=O)Nc3ccccc3)[nH]c2c1	none
CCOc1cccc(/C(O)=C2/C(=O)C(=O)N(CCN3CCOCC3)C2c2ccncc2)c1 (configuration not stated)	none (no result: PrPC TRFRET, TcdB GH inh)
O=C(Nc1ccn(Cc2c(F)c(F)cc(F)c2F)n1)c1ccc(COc2ccc(Cl)cc2Cl)o1	none (no result: TcdB GH inh)
O=S(=O)(c1ccccc1)N1CCN=C1SCc1ccccc1	TcdB GH inh 10
COc1cccc(CNC(=O)[C@@H]2[C@@H](CO)[C@@H]3Cn4c(ccc(C5=CCCCC5)c4=O)[C@H]2N3)c1	none (no result: PrPC TRFRET, VHR inh abs)
O=C(NCCc1ccccc1)c1ccc(CS(=O)(=O)Cc2ccc(F)cc2)o1	none
CC(C)NC(=O)Nc1ccc2c(c1)C(=O)N([C@@H](C)CO)C[C@H](C)[C@@H](CN(C)C(=O)Nc1ccc3c(c1)OCO3)OCCCC[C@H](C)O2	none (no result: PrPC TRFRET, VHR inh abs)
C#CCSc1nc2sc3c(c2c(=O)n1C)CCC3	VHR inh abs 58
C[C@H](CO)N1C[C@H](C)[C@H](CN(C)Cc2ccccc2)Oc2ncc(-c3cccc(F)c3)cc2C1=O	none (no result: PrPC TRFRET, VHR inh abs)
c1ccc(CN=C2NN=C(c3ccccc3)CS2)cc1	none
Cc1ccc(NC2CCCN(C(=O)CCc3scnc3C)C2)cc1C (configuration not stated)	none
C[C@H](CO)N1C[C@H](C)[C@@H](CN(C)S(=O)(=O)c2cn(C)cn2)Oc2ccc(NC(=O)Nc3ccc(C(F)(F)F)cc3)cc2CC1=O	none (no result: PrPC TRFRET, VHR inh abs)
O=C(Nc1ccc(O)cc1)/C(=C\c1ccncc1)NC(=O)c1ccccc1	TcdB GH inh 23.6
CO[C@H]1CN(C)C(=O)c2cc(NS(=O)(=O)c3ccc(C)cc3)ccc2OC[C@@H](C)N(C)C[C@@H]1C	none (no result: PrPC TRFRET, VHR inh abs)
CCN1CCN(CCCNC(=O)c2ccc3c(c2)NC(=O)c2ccccc2S3)CC1	none
NC(=O)NN=C1CC2CC1C1C=CCC21 (configuration not stated)	TcdB GH inh 14 (no result: VHR inh abs)
C[C@@H]1[C@@H](Sc2ccccc2)CC(=O)O[C@@H]1c1ccc(-c2ccccc2)cc1	none (no result: VHR inh abs)
CCNC(=O)C[C@H]1CC[C@@H]2[C@H](COc3ccc(NC(=O)c4ccc5c(c4)OCO5)cc3C(=O)N2C)O1	TcdB GH inh 13 (no result: PrPC TRFRET, VHR inh abs)
COc1ccc2c3c([nH]c2c1)[C@H](CO)N(C(=O)CC1CC1)CC31CCN(C(=O)CC2CC2)CC1	none (no result: PrPC TRFRET, VHR inh abs)

From PubChem
